# Experimental data reported in the supplement of paper PMC3334620.
# Whole data set: some 33,000 sequences, median “E-score (-0.5 to 0.5)” near -0.056, cut for the highest 2% near 0.38. The entries come from a sample that favours the highest values as a whole.
# Target: Stb4 (UniProt P50104)
# Test: PBM E-score (8-mer binding enrichment) (E-score (-0.5 to 0.5)); higher = stronger / more preferred TF binding
# Conditions: protein concentration: 200 nM; construct: GST-DNA-binding domain
# Method in brief: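 Yeast transcription factors carrying a GST tag, as full-length proteins or DNA-binding domains, were produced by PURExpress in vitro transcription/translation. About 100-200 nM protein was applied to universal all-10-mer Agilent arrays, double-stranded by primer extension on fresh or once-stripped slides. Bound protein was detected with fluorescent anti-GST, and scans were normalised with masliner. The Universal PBM Analysis Suite gave each ungapped eight-base word, pooled with its reverse complement, an E-score, a modified Wilcoxon-Mann-Whitney statistic.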
# Sequence of UniProt P50104 (P50104 whole entry): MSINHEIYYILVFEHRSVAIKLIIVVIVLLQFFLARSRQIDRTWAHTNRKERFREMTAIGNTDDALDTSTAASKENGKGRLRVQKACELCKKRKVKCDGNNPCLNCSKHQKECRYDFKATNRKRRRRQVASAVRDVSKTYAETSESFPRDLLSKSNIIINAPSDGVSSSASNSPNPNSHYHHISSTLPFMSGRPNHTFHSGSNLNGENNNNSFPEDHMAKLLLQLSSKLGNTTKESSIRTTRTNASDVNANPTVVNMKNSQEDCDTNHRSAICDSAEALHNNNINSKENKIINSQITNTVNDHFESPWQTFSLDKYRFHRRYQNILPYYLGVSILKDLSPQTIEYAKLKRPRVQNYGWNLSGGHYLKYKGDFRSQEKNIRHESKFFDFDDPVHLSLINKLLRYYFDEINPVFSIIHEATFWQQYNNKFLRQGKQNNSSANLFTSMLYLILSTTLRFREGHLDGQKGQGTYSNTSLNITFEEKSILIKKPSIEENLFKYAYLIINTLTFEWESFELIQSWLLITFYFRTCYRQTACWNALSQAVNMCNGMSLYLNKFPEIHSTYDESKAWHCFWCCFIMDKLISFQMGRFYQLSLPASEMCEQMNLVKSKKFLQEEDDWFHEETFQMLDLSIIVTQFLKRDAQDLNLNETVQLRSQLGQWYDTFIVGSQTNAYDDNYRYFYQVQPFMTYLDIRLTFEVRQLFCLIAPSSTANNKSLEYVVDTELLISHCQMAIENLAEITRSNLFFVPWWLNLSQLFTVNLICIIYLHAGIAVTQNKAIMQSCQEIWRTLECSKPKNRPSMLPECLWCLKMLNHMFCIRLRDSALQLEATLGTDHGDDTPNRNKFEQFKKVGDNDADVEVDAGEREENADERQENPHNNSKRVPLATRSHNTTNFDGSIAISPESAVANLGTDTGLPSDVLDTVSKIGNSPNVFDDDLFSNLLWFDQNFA
row,Sequence,PBM E-score
1,CTACGAGC,-0.133
2,GGCTCGGA,0.466
3,AATCCGGG,0.306
4,CACTGGCA,-0.23
5,TAGGATCA,-0.0704
6,GGGAATAA,0.233
7,TTCAGAAA,-0.23
8,AGCTTCGA,-0.189
9,GATGCTTA,-0.00303
10,CCTCGCGC,-0.0639
11,CCGGCCCG,0.392
12,ACCTCGGC,0.415
13,GGGCCGAA,0.314
14,GGTTCGGA,0.442
15,GGCGGAAC,0.356
16,TACCGAGA,0.431
17,AAGGTAGG,-0.0211
18,AGATCCCG,0.407
19,GCGATTGA,-0.113
20,AATCATAA,-0.089
21,CCTGCCGA,0.359
22,TCACCCAA,-0.112
23,AACGGATG,0.304
24,GGCCCGGA,0.402
25,GCATAGCC,-0.0533

row,Sequence,PBM E-score
1,GTCGAATA,-0.181
2,TCTAGTAA,-0.126
3,CCTATCCC,0.176
4,GGAGTGTA,0.0839
5,ACCGGAAC,0.419
6,ATATCCGA,0.482
7,GGGAACTA,0.183
8,AACGGAAA,0.393
9,TAGTCGCA,-0.0285
10,AGGAAGTA,0.112
11,ACCCGACA,0.402
12,CTCCGAGC,0.428
13,CCGATAAG,0.269
14,ACGGGACA,0.276
15,ATCGGGTA,0.419
16,CTGACTGA,-0.239
17,TTCGAGAA,-0.207
18,CGGATGAA,0.433
19,GCCTCGCC,0.0101
20,AGCCATTA,0.0954
21,ACGGATAG,0.381
22,CGCCGAGA,0.361
23,GACGCGAC,-0.068
24,GCATGAAA,-0.101
25,AGCCGAAG,0.391

row,Sequence,PBM E-score
1,ACTCCCGC,0.234
2,CGATCCGC,0.325
3,AAAAGATT,-0.0765
4,TGAAACAA,-0.124
5,TGCCGAAA,0.444
6,GACTCAGC,-0.191
7,ACGAATAC,-0.0867
8,CACTCGTC,0.0228
9,AGATACTG,-0.169
10,AAGCCGCA,0.167
11,AGGCTCGA,-0.126
12,AATCTACA,-0.0631
13,TATCGGCA,0.326
14,TATCCCGA,0.398
15,ACGATCCC,0.192
16,CCTCGAAC,-0.249
17,ACCTTCGA,-0.171
18,CGACCAAG,-0.184
19,AAATCTAT,-0.00166
20,CCCCGAGC,0.371
21,CACATCCG,0.425
22,GCTCGTGA,-0.108
23,CTGCCGAC,0.331
24,CTACGAAG,-0.247
25,GGGAAGCA,0.0636

row,Sequence,PBM E-score
1,GGAATCAC,0.244
2,ATCCGAAA,0.48
3,CGCGGCTC,0.191
4,CCCGCCAG,0.0645
5,CACTCTTC,-0.0762
6,GTCCCCGA,0.288
7,ACCGAACA,0.313
8,CCCGGAGG,0.206
9,CATTCGGA,0.383
10,CTCATCTA,-0.116
11,ACGGCAAA,0.243
12,GCGAGTCC,-0.0651
13,CCACCCGC,0.194
14,CTTCCAAA,-0.174
15,AGACCCGC,0.174
16,GAACCGTA,0.0316
17,CGCCGGAA,0.392
18,CGGATCGC,0.361
19,AGCCGGCT,0.238
20,GGACCCGA,0.386
21,CTCCGGTA,0.254
22,AGACTGAG,-0.107
23,GAGTCCCC,-0.0682
24,ACACGAGT,-0.0741
25,GAGTACTC,-0.00922

row,Sequence,PBM E-score
1,AACGTCGC,-0.129
2,CCTATGAG,-0.227
3,ACTTTCCT,-0.22
4,ACGCCGTA,-0.208
5,TCTTCGCA,-0.0992
6,CCGATACG,0.307
7,ATATCTGA,-0.0996
8,ACTCGGAA,0.47
9,CGTCCCAA,-0.155
10,CCCCGACA,0.16
11,AGCCGAAA,0.425
12,ACCCGACT,0.33
13,AAGGATAG,0.00922
14,TCGAGCAA,-0.141
15,CGAACCGA,0.397
16,CTACTGCA,-0.329
17,CTATCCAC,-0.0315
18,AGGTTCCC,-0.0987
19,ATCGGCAC,0.34
20,ACAATCTG,-0.064
21,GCCGAACC,0.395
22,CCGAAGAA,0.402
23,CTTTTCAC,-0.191
24,CGACTCGC,-0.0581
25,AGGTTTAC,-0.0584

row,Sequence,PBM E-score
1,TATCAAGA,-0.216
2,CTGCAAAG,-0.28
3,CGGATGGC,0.347
4,GGCTCGTA,-0.0188
5,ATCTTGTA,-0.0999
6,GCCCATTA,-0.168
7,AATCGGGT,0.325
8,CCCGAGAA,0.44
9,AGATCGGC,0.189
10,ACCCAGCG,-0.0996
11,GCATATGC,-0.173
12,GGGGCCGA,0.174
13,ACGGATTA,0.145
14,AATTTCCT,-0.0502
15,GATTGCTA,-0.122
16,AAGGCCAA,-0.173
17,GGATCGAA,0.214
18,GCATCGGA,0.359
19,CAGGATCG,0.0947
20,GCTAGACC,-0.0645
21,GTCAAAAC,-0.0364
22,CGGAAACA,0.427
23,AACTCGCG,-0.00482
24,GATCCCAA,-0.0342
25,AGTTCCAG,-0.136

row,Sequence,PBM E-score
1,CGGAAGGC,0.373
2,CCGGGATC,0.384
3,CAGGCTCG,0.08
4,CGCCGATC,0.241
5,ATACGGGA,0.237
6,CCGAATAC,0.425
7,ACATTGAT,0.0749
8,GCCATGGC,-0.361
9,ATGAGATC,-0.124
10,GAACCGAA,0.397
11,ATCCGACA,0.442
12,TGAGAACA,-0.212
13,CGGGGATC,0.279
14,AGCAGTAC,0.0047
15,ACCGCTTG,-0.0825
16,GACGAAGC,-0.142
17,CTCTTTGA,-0.285
18,GAGATCTA,-0.103
19,GGCTCGAA,-0.0314
20,CGGCTAAA,0.388
21,GCGTCGAA,-0.0895
22,CATCGGCG,0.165
23,TGGATGAA,-0.185
